# Screens from PubChem.
# Many of the other results were omitted from the sample, so hits are more common in it than they were.
# Pf Dd2 growth = Plasmodium falciparum Dd2 growth inhibition; actives 4.3% (n = 120,000); Potency, µM (highest dose often 28.9 µM), for inactives: top-dose activity, negative = inhibition, most hits filed as inhibitors; P. falciparum Dd2 growth, SYBR Green, 72 h; AID 1347417; active means well fitted inhibition curve with a large enough effect;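 further: plate controls were DMSO vehicle for no effect and reference drug for full effect; nearly all actives have a fitted effect of over 65% in size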
#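 Infected erythrocytes (Dd2, 0.3% parasitemia, 2.5% hematocrit final) are added to compound in RPMI-1640/Albumax II medium, grown 72 h at 37C in low oxygen, then lysed with saponin/Triton-X containing SYBR Green and read by fluorescence.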
# * = called active by the depositor; i = inactive; [ ] = remark or other dose. Potency means the concentration at half of the fitted maximal effect.
SMILES,Pf Dd2 growth
COc1ccc(CC(=O)N2CCC(c3n[nH]c(=O)n3Cc3ccc(OC)cc3)CC2)cc1,13µM*
COCc1nc(C2CCN(C(=O)NCC(=O)OC)C2)no1 (stereo not drawn),5%
CCCC(=O)N1C2CCCC1CC(=O)C2,0%[44.1 µM]
CC(C)(C)OC(=O)N1CCC(c2c(C(=O)NCc3ccccn3)cnn2-c2ccccc2Cl)CC1,i
Cc1ccc(-c2noc(C3CCN(C(=O)CC(C)C)CC3)n2)nn1,-5%
COc1cc2c(cc1OC)C(COc1ccccc1OC)N(C(=O)c1ccc(S(=O)(=O)N3CCCC3)cc1)CC2 (stereo not drawn),11µM*
CN1CCN(c2nc3c(S(=O)(=O)c4ccc(Cl)cc4)nnn3c3ccsc23)CC1,10µM*
CCOc1ccc(N(CC)C(=O)CCc2nc(-c3ccccc3F)no2)cc1,47%[0.594 µM]
COCCN1C(=O)c2ccccc2C(C(=O)Nc2ccccc2O)C12CCCC2 (stereo not drawn),i
O[C@@H]1C[C@@H](c2nc(Cc3ccccc3)no2)N(Cc2cc3ccccc3o2)C1,14µM*
CCC1Oc2ccc(NC(=O)c3ccc(C#N)cc3)cc2CN(Cc2ccccc2F)C1=O (stereo not drawn),-16%
CC(=O)N1CCC(C(NC(=O)c2ccccc2)C(=O)NCc2ccco2)CC1 (stereo not drawn),1%
Cn1c(=O)n([C@H]2CCCN(C(=O)c3ccn[nH]3)C2)c2ncccc21,-17%
O=C(c1cc(F)ccc1F)N1CCC[C@H]1c1nc(-c2ccc(F)cc2)no1,i
CCOc1ccc(C(=O)Nc2c(C)nc(Nc3ccccc3)nc2Nc2ccccc2)cc1OCC,13µM*
COc1ccc(NC(=O)Cn2c(=O)n(Cc3nc(C)no3)c(=O)c3cc4c(cc32)OCO4)cc1OC,-8%
COc1ccccc1CCC(=O)NC1CCN(c2cc(C(F)(F)F)nc(C)n2)CC1,-5%
CCn1ccc(C(=O)N2CCC(Cc3nncn3CC3CC3)CC2)n1,i
CCC(CC)C(=O)NCCc1noc(C)n1,1%
Cc1oc(-c2ccc(Cl)cc2)nc1CN1C(=O)CN=C(c2ccccc2)c2cc(Cl)ccc21,i
CCOC(=O)C1(Cc2cccc(OC)c2)CCCN(C(=O)COc2ccccc2)C1 (stereo not drawn),-14%
Cn1c(SCC(=O)Nc2nc3ccccc3s2)ncc(C(=O)Nc2ccc(Cl)cc2)c1=O,30%
Cc1ccccc1C(=O)Nc1nnc(S(=O)(=O)N(C)Cc2ccccc2)s1,35%
CCn1c(=O)n(CC)c2cc(N3CCCCC3)c(NC(=O)Nc3cc(Cl)ccc3OC)cc21,8.9µM*
O=C(NC1CCCCC1)c1ccc(Cn2c(SCc3ccc(F)cc3)nc3cccnc32)cc1,-2%
SMILES,Pf Dd2 growth
COc1ccc(C(=O)N2CCC3(CC2)NC(=O)N(Cc2cccc(Cl)c2)C3=O)cc1,i
CCC1=Nc2cc(C(=O)NCCCOC)ccc2Sc2ccc(Br)cc21,-28%
CN(C)c1ccc(-c2ccnc(N[C@H]3CO[C@H]4[C@@H]3OC[C@H]4OC(=O)NCc3ccccc3)n2)cc1,i
COCCn1ncc(N2CCC(NC(=O)c3ccc(OC)c(F)c3)CC2)cc1=O,-23%
COc1ccc(Cl)cc1C(=O)NCC(c1ccc(N(C)C)cc1)N1CCOCC1 (stereo not drawn),33%[5.79 µM]
COc1c(Cl)cc(C(=O)Nc2cc(-c3nc4ccccc4[nH]3)ccc2C)cc1Cl,-28%
CCCNC(=O)N(C1CCOCC1)C1CCN(C(=O)c2ccsc2)CC1,4%
Fc1ccc(OC2CN(Cc3ccsc3)C2)cc1F,-11%[44.1 µM]
CC(=O)c1ccccc1OCC(O)Cn1c(CO)nc2ccccc21 (stereo not drawn),i
O=C(O)COCC(=O)N[C@H]1CO[C@H]2[C@@H]1OC[C@@H]2n1nnnc1Oc1ccc(-n2cncn2)cc1,17%
Cc1ccc(C)c(C(=O)N2CCC3(CC2)N=C(c2ccccc2)NO3)c1,i
Cc1ccc(CSc2nc(-c3ccccc3C)nc3c2Cc2c(CO)cnc(C)c2O3)cc1,5µM*
O=C1CCN(S(=O)(=O)c2ccccc2)CCCC(C(=O)NCCc2ccccn2)CCN1 (stereo not drawn),11%
CN(Cc1ccccc1)Cc1cc(CC2(NCc3ccc(F)cc3)COC2)no1,i
O=C1CN(C(=O)c2cccc(C(F)(F)F)c2)CC(OCc2cccnc2)CN1CC1CCOCC1 (stereo not drawn),-10%
CCCNC(=O)c1nnn2cc(C)[nH]c(=O)c12,61%
CCC1=Nc2cc(C(=O)NC3CCC(C)CC3)ccc2Sc2ccc(C)cc21 (stereo not drawn),10µM*
COc1ccc(-c2noc([C@@H]3C[C@H](NC(=O)c4ccc(C#N)cc4)CN3C)n2)cc1,i
CCCc1noc(-c2ccn3c(CNC(=O)c4ccc(F)cc4Cl)nnc3c2)n1,3.5µM*
CN(C)C[C@H]1O[C@H](Cc2cc(-c3ccc(F)cc3)on2)CC[C@@H]1O,i
COc1ccc(CNCC2(CO)C[C@@H](O)[C@@H](O)C2)cc1 (stereo partly drawn),14%[44.1 µM]
CS(=O)(=O)c1ccc(-c2ccc(CN3CCOCC3)cn2)cc1,11%
Clc1cccc(-c2ccc(CNc3ncncn3)o2)c1,-14%
O=C(c1ccc(Cl)cc1)N1CCN2C(=O)N(C3CCOCC3)C[C@H]2C1,-22%[44.1 µM]
O=S(=O)(Cc1ccccc1)NC[C@H]1Cn2c(-c3ccc(Cl)cc3)cnc2CO1,-7%[44.1 µM]
SMILES,Pf Dd2 growth
CC(C)OCCCNC(=O)c1ccc2c(c1)N(Cc1c(F)cccc1Cl)C(=O)c1ccccc1S2,-13%
CC1=C[C@@H](CNc2ccccn2)[C@H](C(C)C)C[C@H]1Cc1nnc(-c2cncn2C)o1,5.6µM*
Cc1ccc(N2CC(NC(=O)c3ccc(S(=O)(=O)N4CCOCC4)cc3)CC2=O)cc1 (stereo not drawn),i
COc1cc(OC)cc(C(=O)NCC2CCCN(C/C=C/c3ccccc3OC)C2)c1 (stereo not drawn),8.9µM*
O=c1[nH]ccn1C1CCN(Cc2ccccc2C(F)(F)F)CC1,i
COc1ccc(S(=O)(=O)N(CCc2ccccc2)CC(=O)NCc2ccccc2)cc1,i
COc1ccc(O[C@H]2COCCN(S(=O)(=O)c3ccc(F)cc3)C2)cc1,-17%[44.1 µM]
O=C(Cc1cccs1)N1CCC2(CC1)N=C(c1ccc(Cl)cc1)NO2,i
N#Cc1ccnc(-c2nnc3ccc(NC4CC4)nn23)c1,i
O=C1c2cc(N3CCOCC3)nc(-c3cccc(F)c3)c2CN1CC1CC1,i
Cc1ccsc1C(=O)N1CCC2(CC1)NC(=O)N(c1ccc(F)cc1)N2,-23%
O=C1NC(=NC2CCCC2)C2(CCCN(CC3CCCCC3)C2)N1c1cc(F)cc(F)c1 (stereo not drawn),4.5µM*
CCc1nc(-c2c3n(c(=O)n(CC(=O)Nc4ccccc4OC)c2=O)CCCC3)no1,-5%
O=C(CCn1cncn1)N1CCC(c2[nH]ncc2-c2cccc(F)c2)CC1,-4%
CN(C(=O)CSc1nc2ccc(NC(=O)c3ccccc3F)cc2s1)c1ccccc1,-24%
COCc1cc(CC2(NC(C)C)COC2)no1,i
Clc1ccc(CCNC(c2nnc(-c3ccccc3)o2)c2ccccc2Cl)cc1 (stereo not drawn),11µM*
CC(C)c1noc([C@@H]2C[C@H]3C(=O)NCCCCCCN(C(=O)COc4ccc(F)cc4)[C@H]3C2)n1,-6%
C=CCNC(=O)CN1CC2CC(C1)[C@H]1CCCC(=O)N1C2 (stereo partly drawn),-5%
CC(C)NC(=O)NC[C@H]1O[C@@H]2C[C@@H](CC(=O)N3CCOCC3)O[C@@H]2[C@@H]1O,30%[44.1 µM]
Cc1nnc(-c2cc(N3C[C@@H](C)O[C@@H](C)C3)ccn2)n1C1CCCCC1,i
COc1ccc(-n2c(-c3ccco3)nc3c(cnn3-c3ccc(Cl)cc3)c2=O)cc1,10µM*
O=Cc1ccccc1-c1ccc(OC(F)(F)F)cc1,-5%[76.6 µM]
